According to PubChem BioAssay (NCI):
The panel holds about 79,000 compounds, 15% with a hit somewhere; the sample as a whole holds those more often. Activity calls are given as the source filed them. Cut-off read from the data, not from the text of the source: active = growth inhibition above about 70%; inactive = the rest. Where a SMILES comes first, the peptide text is derived from it. The star is where a group is joined. Boc = CC(C)(C)OC(=O)*; NHNH2 = NN*

Experiments:
[1] = NCI Yeast Anticancer Drug Screen. Data for the rad50 strain (AID 155);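 note: 0% = growth of vehicle-only cultures of the same strain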; conditions: S. cerevisiae rad50 strain growth inhibition; at 50.0 µM; hits give high values
Method in brief: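 Yeast carrying a defined DNA repair defect were exposed to test compounds, and growth was compared with vehicle-treated controls to give percent inhibition.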

[2] = NCI Yeast Anticancer Drug Screen. Data for the mec2-1 strain (AID 157); conditions: S. cerevisiae mec2-1 strain, at 50.0 µM, hits give high values
Method in brief: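 Using mec2-1 yeast: add compound, measure growth, express inhibition versus vehicle-treated cultures.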

[3] = NCI Yeast Anticancer Drug Screen. Data for the sgs1 mgt1 strain (AID 161);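 note: 0% = growth of cultures given vehicle only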; conditions: S. cerevisiae sgs1 mgt1 strain, at 50.0 µM, hits give high values
Method in brief: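 Yeast cells carrying a defined DNA-repair defect were exposed to test compounds. Growth inhibition was measured relative to vehicle-treated controls.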

[4] = NCI Yeast Anticancer Drug Screen. Data for the cln2 rad14 strain (AID 165);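 note: 0% = growth equal to vehicle treated cultures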; conditions: S. cerevisiae cln2 rad14 strain, at 50.0 µM, hits give high values
Method in brief: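 Yeast strain cln2 rad14, bearing defects in cell cycle control and DNA repair, serves as the test system; values reflect growth inhibition compared with vehicle.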

[5] = NCI Yeast Anticancer Drug Screen. Data for the bub3 strain (AID 167); conditions: S. cerevisiae bub3 mutant strain, at 50.0 µM, hits give high values
Method in brief: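 Compounds were applied to a genetically altered yeast strain carrying a cell-cycle control defect. Growth inhibition was scored against vehicle-treated controls.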

[6] = NCI Yeast Anticancer Drug Screen. Data for the mlh1 rad18 strain (AID 175); conditions: S. cerevisiae mlh1 rad18 strain growth inhibition; at 50.0 µM; hits give high values
Method in brief: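 Steps: expose repair-defective yeast to compound; measure growth; express inhibition against vehicle-treated controls.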

Measured: growth inhibition

CCN(CC)CCCC(C)Nc1c2cc(OC)cc(C)c2nc2c(C)c(Cl)ccc12 (configuration not stated)
inactive: [1] 21.6% | [2] 50.6% | [3] 13.8% | [4] 19.2% | [5] 4.35% | [6] 29.4%

NC(=O)Cc1ccncc1
inactive: [1] 5.95% | [2] -2.85% | [3] -3.95% | [4] -9.9% | [5] -2.7% | [6] 1.55%

CCC(CC)C(=O)OCCOCCOCCOC(=O)C(CC)CC
inactive: [1] -9.3% | [2] -16.8% | [3] -2.15% | [4] 6.8% | [5] -3.35% | [6] 1%

CCOC(=O)CCC(NC(=O)c1ccc(Nc2nc3cc(C(F)(F)F)ccc3nc2C(=O)OCC)cc1)C(=O)OCC (configuration not stated)
inactive: [1] -20.1% | [2] 0.55% | [3] -14.3% | [4] -1.85% | [5] -10% | [6] 4.9%

CCC(C)C(NC(=O)C(Cc1c[nH]c2ccccc12)NC(=O)OC(C)(C)C)C(=O)NN (stereo not drawn) (Boc-Trp-Ile-NHNH2; configuration not given here)
inactive: [1] 24.8% | [2] 3.7% | [3] 8.5% | [4] 15.4% | [5] -4.35% | [6] 15.6%

COc1ccc(-c2c(C#N)c(N)n(C3OCC(O)C(O)C3O)c(=S)c2C#N)cc1 (configuration not stated)
inactive: [1] -33.6% | [2] -6.5% | [3] -15.3% | [4] -37.8% | [5] -1.9% | [6] 3.4%

O=C(Nc1ccc(S(=O)(=O)NC2CCCCC2)cc1)OC(c1ccccc1)c1ccccc1
inactive: [1] 21.6% | [2] -0.75% | [3] 18.2% | [4] 13.8% | [5] -6.15% | [6] 1.45%

CCCCCC/C=C1\CCC(CN(C)C)C1=O (configuration not stated)
active: [1] 79.4% | [2] 93.2% | [3] 91.1% | [4] 89.8% | [5] 90.7% | [6] 91.4%

C=C(C)CNCCN
inactive: [1] 36.1% | [2] 22.1% | [3] 6.2% | [4] -0.6% | [5] 26.6% | [6] 16.3%

O=C1c2ccccc2CN(C(=Nc2ccccc2)Nc2ccccc2)c2ccccc21
inactive: [1] 15.1% | [2] 2.95% | [3] -0.55% | [4] -25.7% | [5] -0.7% | [6] 14.9%

COc1ccc(C(=O)Nc2ccccc2C#N)cc1
inactive: [1] -0.15% | [2] -4.5% | [3] -9.25% | [4] -1.25% | [5] 1.55% | [6] -3.8%

CCOC(=O)c1[nH]n(-c2ccccc2)c(=O)c1/C=N/C(N)=S
inactive: [1] 2% | [2] -1.95% | [3] -15.8% | [4] 14.1% | [5] 17.8% | [6] 8.45%

COC(=O)C(=NNc1ccccc1[N+](=O)[O-])C(=O)OC
inactive: [1] 15.9% | [2] 5% | [3] 23.1% | [4] 33.8% | [5] 19.8% | [6] -2.6%

Cc1ccc(C(O)/C(=N/N)c2nc3ccc([N+](=O)[O-])cc3[nH]c2=O)cc1 (configuration not stated)
inactive: [1] 6.45% | [2] -20.1% | [3] -28.8% | [4] -13.2% | [5] -9.4% | [6] -12.1%

CNC(=O)NCCCC(NC(C)=O)C(=O)NCc1ccccc1 (configuration not stated)
inactive: [1] -19% | [2] -16.7% | [3] -16.2% | [4] 6.4% | [5] -12.5% | [6] 4.7%

O=[N+]([O-])c1cc(C(F)(F)F)ccc1Cl
inactive: [1] -11.2% | [2] 10.3% | [3] -5.85% | [4] 31.3% | [5] -12.9% | [6] -27.8%

CC(C)CCNc1ncnc2[nH]ncc12
inactive: [1] -16.5% | [2] -31.7% | [3] -26.2% | [4] -35.1% | [5] -13.8% | [6] -18.4%

Cn1c(=O)c2c(ncn2-c2ccc(N)cn2)n(C)c1=O
inactive: [1] -7.1% | [2] -4.55% | [3] -7.15% | [4] 9.45% | [5] 11.2% | [6] 4.1%

O=c1cc(Nc2ccccc2)c2ccccc2[nH]1
inactive: [1] -3.3% | [2] -20.1% | [3] 7.3% | [4] 12.6% | [5] -15.3% | [6] 23.3%

Cc1cc(=O)oc2c(CNC(CC(C)C)C(=O)O)c(O)ccc12 (configuration not stated)
inactive: [1] -51.9% | [2] -32.3% | [3] -46.6% | [4] -16.4% | [5] -24.8% | [6] -63.1%

Cc1ccc(NC(=O)C2c3ccccc3-c3ccccc32)cc1
inactive: [1] 39.4% | [2] 16.6% | [3] 16.9% | [4] -8.35% | [5] 10.9% | [6] 21.1%

O=[N+]([O-])c1ccccc1S(=O)c1ccccc1 (configuration not stated)
inactive: [1] -1.65% | [2] -0.15% | [3] -4.3% | [4] 11.2% | [5] -6.5% | [6] -6.25%

ClCCCOC1CCCCO1 (configuration not stated)
inactive: [1] -20.1% | [2] -40.5% | [3] -21.1% | [4] 26.9% | [5] -7.6% | [6] 1.4%

O=C(OCc1ccccc1)N1CCCCC1
inactive: [1] 7.9% | [2] -2.65% | [3] 5.45% | [4] -13.2% | [5] 22.2% | [6] -1%

CCCCC1(C(NC(=O)c2ccccc2Cl)c2ccncc2)C(=O)N(c2ccccc2)N(c2ccccc2)C1=O (configuration not stated)
inactive: [1] 33.8% | [2] 15.8% | [3] 9.15% | [4] 6.35% | [5] 33.5% | [6] 41.5%

CC(=O)OC(C(=O)N1CC1)C(OC(C)=O)C(OC(C)=O)C(OC(C)=O)C(=O)N1CC1 (configuration not stated)
inactive: [1] 24.1% | [2] 20.9% | [3] 25.4% | [4] 10.1% | [5] 28.6% | [6] 29.3%

CN1CN(c2ccccc2)C2(CCN(c3nc4ccccc4s3)CC2)C1=O
inactive: [1] -29.7% | [2] -6.1% | [3] -22.8% | [4] -18.4% | [5] 3.2% | [6] -17.1%

COC(=O)c1ccccc1OC(C)=O
inactive: [1] 9.8% | [2] 11.4% | [3] -0.4% | [4] 13.8% | [5] 1.5% | [6] -10.7%

C=CCC(=S)NCCc1c[nH]c2ccccc12
inactive: [1] -12.2% | [2] 2.4% | [3] -5.5% | [4] 2.55% | [5] 11.8% | [6] -18.9%

Fc1ccc(C=C2c3ccccc3-c3ccccc32)cc1
inactive: [1] 11.7% | [2] 4.5% | [3] 18.4% | [4] 39.2% | [5] 11.7% | [6] -3.6%

CC(C)(C)CC(C)(C)c1ccc(OCCOc2ccc(S(=O)(=O)O)cc2[N+](=O)[O-])cc1
inactive: [1] 68.8% | [2] 30.9% | [4] 1.65% | [5] -8.85% | [6] 37.2%
active: [3] 71.7%

CNC(=O)N(CC1CCCCC1)c1nc2c(=O)n(C)c(=O)[nH]c2s1
inactive: [1] -4.75% | [2] -5.9% | [3] -1% | [4] -22.7% | [5] -4.25% | [6] -3.6%

CCOc1c/c(=N\N=C(/C)c2ccc(Cl)cc2)n(C)c(=O)n1C
inactive: [1] -13.8% | [2] -8.5% | [3] -10.5% | [4] -35.2% | [5] -6.85% | [6] -12.7%

O=C(NNC(=O)c1cccc(F)c1)c1ccccc1
inactive: [1] -25.8% | [2] -4.25% | [3] -22.9% | [4] -6.05% | [5] -12.8% | [6] 5.2%

C=C(C)[C@@H]1CC[C@@H](C)C[C@H]1O
inactive: [1] 9% | [2] -11.8% | [3] -1.55% | [4] 13.8% | [5] 9.95% | [6] -1.65%

O=C(OCC1OC(OC(=O)N(c2ccccc2)c2ccccc2)C(OS(=O)(=O)c2ccc([N+](=O)[O-])cc2)C1OC(=O)c1ccccc1)c1ccccc1 (configuration not stated)
inactive: [1] 34.1% | [2] -5.05% | [3] -5.05% | [4] -10% | [5] 0.1% | [6] 24%

O=C(O)C(Br)C(O)c1ccccc1 (configuration not stated)
inactive: [1] -5.15% | [2] -2.85% | [3] 0.85% | [4] 2.15% | [5] 4.25% | [6] -8.2%
